Assay outcomes from PubChem BioAssay.
Only some compounds are listed: those with a hit (about 2.4% of all), similar ones and a draw of the others.
D2 ag-1 – Beta-Arrestin HTS for Positive Allosteric Modulators of the Human D2 Dopamine Receptor: Agonists; D(2) dopamine receptor (Homo sapiens), P14416; DiscoveRx PathHunter D2 beta-arrestin, luminescence, 90 min; 100% = 57 uM dopamine signal; activation, % (test concentration not listed); hit rate 0.084% among 360,000; AID 624465, 2012; in the data active = activation above about 40%; inconclusive = between about 15% and that limit
Target sequence (P14416 whole entry, looked up): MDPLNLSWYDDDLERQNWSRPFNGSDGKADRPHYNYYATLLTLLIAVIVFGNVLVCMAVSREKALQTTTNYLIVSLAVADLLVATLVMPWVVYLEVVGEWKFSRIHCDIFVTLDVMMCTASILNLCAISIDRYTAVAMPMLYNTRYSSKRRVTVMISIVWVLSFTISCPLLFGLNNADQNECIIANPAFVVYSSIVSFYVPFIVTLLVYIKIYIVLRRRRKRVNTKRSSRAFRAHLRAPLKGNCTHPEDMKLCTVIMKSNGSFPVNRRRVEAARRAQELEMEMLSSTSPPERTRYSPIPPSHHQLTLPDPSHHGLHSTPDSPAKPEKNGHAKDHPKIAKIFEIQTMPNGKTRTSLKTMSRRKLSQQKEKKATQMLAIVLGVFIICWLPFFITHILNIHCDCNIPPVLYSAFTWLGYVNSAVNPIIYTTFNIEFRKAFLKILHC
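Agonist mode: compounds alone added to overnight-plated D2 PathHunter cells for 90 min at 37 C, with 57 uM final dopamine (EC100) defining full response. Beta-arrestin recruitment detected by chemiluminescent reagent, read after 1 h at ambient temperature.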
D2 PAM-1 – Beta-Arrestin HTS for Positive Allosteric Modulators of the Human D2 Dopamine Receptor: Potentiators; D(2) dopamine receptor (Homo sapiens), P14416; AID 624464, 2012; DiscoveRx D2 beta-arrestin cells, luminescence, 90 min; 100% = 57 uM dopamine signal; potentiation, % (no concentration beside the values); hit rate 0.23% among 360,000; in the data active = potentiation above about 50%; inconclusive = mostly about 30% to 49%
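PathHunter D2 cells, attached overnight at 37 deg C, received compound in DMSO plus dopamine at EC20 (50 nM final) for 90 min at 37 deg C. Beta-arrestin recruitment was read as luminescence after 1 h with detection reagent at ambient temperature.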
D2 antagonist – HTS Assay for Allosteric Antagonists of the Human D2 Dopamine Receptor: Primary Screen for Antagonists; hit rate 2% among 340,000; D(2) dopamine receptor (Homo sapiens), P14416; inhibition, % at 10 µM; HEK293 TREx D2 cells, calcium flux, dopamine EC80; in the data active = inhibition above about 30%; inactive = below that, where a call was filed; also: 0% is about no effect
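Calcium flux kinetic readout in an inducible HEK293 TREx D2 line plated overnight at 30 C. After 180 s compound exposure, an EC80 dopamine challenge follows with another 180 s kinetic read to detect antagonism.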
D2 PAM-2 – HTS Assay for Positive Allosteric Modulators of the Human D2 Dopamine Receptor: Primary Screen for Potentiators | potentiation, % at 10 µM | D(2) dopamine receptor (Homo sapiens), P14416 | HEK293 T-REx D2, calcium flux, EC20 dopamine potentiation | AID 485347, 2010 | hit rate 0.34% among 340,000;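 active = potentiation over 3 SD above the plate norm, cut at about 30% in these data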; also: 0% is about no effect
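Cells plated with tetracycline inducer and held overnight at 30 C; calcium dye loaded 30–90 min at room temperature; baseline taken, compound added and read 180 s; EC20 dopamine then added and read 180 s.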
D2 ag-2 – HTS Assay for Allosteric Agonists of the Human D2 Dopamine Receptor: Primary Screen for Agonists | D(2) dopamine receptor (Homo sapiens), P14416 | HEK293 T-REx D2 cells, calcium flux agonist mode | activation, % at 2 µM | hit rate 0.53% among 340,000 | AID 485358, 2010;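 active = activation over 3 SD above normal in the single-dose calcium agonist read, cut at about 30% in these data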; also: 0% is about no effect
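Agonism scored from kinetic calcium signal (1 read/sec, 180 s) following compound pin transfer, after a 10 s baseline. Cells: HEK293 Trex line expressing inducible D2 receptor coupled to calcium, dye-loaded after overnight culture at 30 C.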
An asterisk follows results filed as active; ? = inconclusive; · = no result given.

SMILES	D2 ag-1	D2 PAM-1	D2 antagonist	D2 PAM-2	D2 ag-2
CCc1ccc(-c2nc(SCC(=O)NCC3CCCO3)c(-c3ccc(F)cc3)[nH]2)cc1 (stereo not drawn)	·	·	·	-7.7	3.6
CCOC(=O)c1cc(NC(=O)CN2CCCC2)cc(C(=O)OCC)c1	3.3	-3.3	9.2	35.6*	-1.7
O=c1oc(-c2ccco2)nc2c1cnn2-c1ccccc1	-3.0	-7.8	2.2	-0.6	0.7
COc1ccc(C)cc1NC(=O)C1CCN(S(=O)(=O)c2ccc3[nH]c(=O)oc3c2)CC1	·	·	·	-8.1	1.7
Fc1cccc(CSc2ncnc3c2oc2ccccc23)c1	-3.1	-5.5	30.5*	-9.7	0.8
COc1ccc(Br)cc1CNC(=O)c1cc2ccccn2n1	·	·	·	0.2	-0.4
COc1ccc(-c2csc(C3=C(O)CN(Cc4ccc(Cl)cc4)C3=N)n2)cc1OC	0.6	-20.6	73.5*	-17.8	0.5
O=C(CN1CCN(c2ccc(O)cc2)CC1)N1CCc2ccccc21	8.6	-4.3	39.6*	-24.5	-0.5
CCN(C(=O)c1cnc(N2CCN(c3ncccn3)CC2)c2ccccc12)c1cccc(Cl)c1	-3.2	-13.7	46.5*	25.1	1.0
O=c1cc(CN2CCN(c3ccccc3)CC2)nc2scc(-c3ccccc3)n12	?	-5.6	-5.9	11.0	1.8
CCCn1c(SCC(=O)c2ccc3c(c2)OCCO3)n[nH]c1=O	0.9	-19.1	-15.6	-3.6	2.7
CCC(C)[C@H](NC(=O)NC1CCN(Cc2ccccc2)CC1)C(=O)OC (stereo partly drawn)	-3.4	-21.3	56.6*	-20.1	0.1
CCCCCCc1cc2cc(-c3nnc(-c4ccccc4OC)o3)c(=O)oc2cc1O	?	154.9*	-43.0	-0.6	109.8*
CCC(C)(C)NC(=O)CN(Cc1ccc2c(c1)OCO2)C(=O)CCC(=O)Nc1nccs1	-2.0	-6.6	40.8*	3.6	-0.7
Cc1ccc(NC(=O)C(C)[n+]2ccccc2)cc1[N+](=O)[O-] (stereo not drawn)	-2.9	-18.7	59.9*	-18.5	-0.2
C=CCNC(=S)NNC(=O)CC12CC3CC(CC(C3)C1)C2	-3.1	-5.8	33.6*	-5.2	0.3
O=C(NCCCN1CCCC1)c1ccc(CS(=O)(=O)c2ccc(Br)cc2)o1	-0.4	-9.1	-2.8	12.6	0.1
COc1ccc(C(CNC(=O)c2cccc(Br)c2)N2CCCC2)cc1 (stereo not drawn)	0.0	-14.5	40.9*	-22.5	0.3
COc1cccc(-c2cnc3c(NC(C)=O)cc(-c4ccc(C(=O)N5CCOCC5)cc4)cn23)c1	1.7	-8.9	·	·	·
NNC(=O)CN1C(CN2CCOCC2)=Nc2ccc(Br)cc2C1c1ccccc1 (stereo not drawn)	-0.1	-13.0	83.0*	-24.5	1.2
Cc1ccc(C(=O)NCc2ccccc2F)cc1S(=O)(=O)N1CCCC1	2.1	-10.5	-30.5	11.8	0.8
O=C(C1CCN(c2ncnc3c2nc2n3CCCCC2)CC1)N1CCCCC1	6.5	-8.3	12.5	-11.8	34.8*
CC(=O)c1ccc(NC(=O)Cn2ncc3c4ccccc4n(Cc4ccccc4)c3c2=O)cc1	·	·	·	-1.2	-0.1
CCOC(=O)N1CCc2c(sc3c2c(=O)n(Cc2ccccc2)c(=O)n3CC(=O)Nc2ccc(C)cc2C)C1	·	·	·	1.9	·
Cc1ccc(S(=O)(=O)CCC(=O)OCC(=O)NNC(=O)c2ccc([N+](=O)[O-])cc2)cc1	-3.0	-5.8	12.0	2.1	0.7
SMILES	D2 ag-1	D2 PAM-1	D2 antagonist	D2 PAM-2	D2 ag-2
Cc1noc2ncnc(N3CCN(c4ccccc4F)CC3)c12	·	·	·	-1.2	0.7
CC(C)Cc1cc(CN2CCC(CO)(Cc3ccccc3)CC2)[nH]n1	-0.4	-18.2	47.4*	-22.7	-1.4
CC(C)(C)c1ccc(C(=O)NCCCNC(=O)c2ccco2)cc1	-2.6	-3.5	12.8	-3.0	0.2
CCOC(=O)c1c(S(=O)(=O)N2CCC(C(=O)Nc3cccc(C)n3)CC2)c(C)n(C)c1C	·	·	·	7.9	0.6
Cc1ccc(C(=O)Sc2cccccc2=O)cc1	-7.5	-15.2	37.1*	7.1	3.8
CC1CCN(CCCCOc2ccc(C(C)(C)C)cc2)CC1	1.8	-12.6	32.6*	-19.7	0.7
O=C(Cn1ncc2c(=O)oc3ccccc3c21)NCc1ccc(Cl)cc1	·	·	·	4.4	0.3
CCc1c(C)nc2nc(SCc3ccccc3Cl)[nH]n2c1=O	-0.7	-1.8	31.9*	-2.4	0.4
COc1ccc(NC(=O)COc2ccc(S(=O)(=O)NC3CCCCC3)cc2)cc1OC	·	·	·	-6.3	-0.5
CS(=O)(=O)Nc1ccc2[nH]c(=O)[nH]c2c1	-0.1	0.4	-0.8	-1.9	1.1
Cc1noc(/C=C/c2ccco2)c1S(=O)(=O)N1CCC(C(=O)Nc2ccc(F)c(Cl)c2)CC1	·	·	·	7.9	0.5
CCN(CC)C(=O)c1sc2c(c1C)c(=O)n(Cc1ccccc1)c(=O)n2Cc1ccccc1C	·	·	·	4.6	0.7
CC1(C)N=C(SCc2ccc(F)cc2)c2ccccc2N1	·	·	·	7.6	0.5
CC(=O)Nc1nonc1-c1nnc(SCC(=O)Nc2cc(C)cc(C)c2)n1-c1ccccc1	·	·	·	1.3	-2.0
CCOC(=O)C1CCN(C(=S)NC2CCCC2)CC1	4.5	0.3	34.1*	-13.6	0.9
CCOc1ccc(NC(=O)CCC(=O)NNS(=O)(=O)c2ccccc2[N+](=O)[O-])cc1	2.9	-0.7	11.2	3.6	105.2*
CCCN1CCC(=O)N([C@H](CN=[N+]=[N-])Cc2ccccc2)CC1	-3.2	-13.1	37.5*	5.7	0.1
CCCN1CCN(c2ncnc3sc(C(=O)Nc4ccc(C(C)C)cc4)c(C)c23)CC1	·	·	·	2.2	-1.5
Cc1ccc2c(=O)cc(CSc3ncn[nH]3)[nH]c2c1C	·	·	·	-8.0	-0.4
Cc1ccc(NC(=O)CN2CCN(c3ccccn3)CC2)c(Cl)c1	-5.7	-4.8	-15.6	2.5	0.2
CCOc1ccccc1NC(=O)Cn1cnc2onc(-c3ccc(F)cc3)c2c1=O	·	·	·	0.6	1.1
Cc1nc(Cl)sc1C(=O)Nc1ccccc1Cl	1.8	52.5*	-7.7	6.0	-0.8
N#Cc1c(NC(=S)NC(=O)c2ccccc2)sc2c1CCN(CCc1ccccc1)C2	·	·	0.1	-4.1	44.2*
CCc1nnc(NC(=O)c2ccc(COc3ccccc3)o2)s1	-1.6	-3.3	-12.4	29.9	-1.0
